54 sequences from paper PMC7819943, “Rice protein-binding microarrays: a tool to detect cis-acting elements near promoter regions in rice” can be followed below.

The full ranking holds about 68,000 sequences; the median of “fluorescence intensity (a.u.)” is about 9,100, and the highest 2% start at about 16,000. This is one part of a sample in which the highest values are shown more often than they occur.

Sequence of OsWRKY34 (Q0JBA9 entry or part of it): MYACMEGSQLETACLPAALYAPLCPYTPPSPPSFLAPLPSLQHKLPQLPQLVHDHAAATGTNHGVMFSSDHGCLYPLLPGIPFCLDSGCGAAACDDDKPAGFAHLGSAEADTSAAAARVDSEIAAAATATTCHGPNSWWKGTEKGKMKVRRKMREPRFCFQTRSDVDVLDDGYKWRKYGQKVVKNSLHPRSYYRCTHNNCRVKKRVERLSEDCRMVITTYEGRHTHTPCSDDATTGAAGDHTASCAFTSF

The assay has as its target OsWRKY34 (Oryza sativa, UniProt Q0JBA9 1-250). In words: protein-binding microarray (RPBM); PBS, 2% BSA, 51.3 ng/ul salmon testes DNA, 50 uM zinc acetate, 200 nM TF, 25 C, 1 h; high values mean tight binding. The settings on record: protein: recombinant; tags: N-terminal polyhistidine and DsRed monomer fusion (pET32a); label: CyDye5-dUTP incorporated in the synthesized complementary strand; 3' TTTTT single-stranded linker to array surface; dsDNA, one strand shown. The method in brief:
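Binding signal is reported as fluorescence intensity per feature (arbitrary units) from an Axon 4000B scanner. Incubation used 200 nM of each Ni–NTA-purified, N-terminally polyhistidine- and DsRed-fused transcription factor from E. coli BL21-CodonPlus on a double-stranded custom Agilent array for 1 h at 25 °C, with 50 µM zinc acetate in the buffer, followed by washing.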
Consider “GCGGCGCGGTGCGCTCGGGTGGGGCCGGTCGACGTCTGCACGGAGTCACCTAGTGCAG”, for which the binding signal was 8120 fluorescence intensity (a.u.).
Next, “CCTCTCCTAGGTTAAGTTTTTTTGGGGCGAAGGGAGTATTCGGAGTCACCTAGTGCAG”: 8120 fluorescence intensity (a.u.); “ACCCACCATGCCACCCCACTCCTTCTTTAAACTTGTAAACCGGAGTCACCTAGTGCAG”: 9480 fluorescence intensity (a.u.); “CAAGTCACGTATAAAATATTAATCATGTTTTATCATCTAACGGAGTCACCTAGTGCAG”: 8050 fluorescence intensity (a.u.).
Next, “ACTCCTCTGCATGCTTTTTTTTTCCCTTCAGTTTCAGTTGCGGAGTCACCTAGTGCAG”: 11200 fluorescence intensity (a.u.).
With “GGGTGTAATTTTTGTTTTACATGTACGGAATTTTTTACTCCGGAGTCACCTAGTGCAG”, the binding signal is 10800 fluorescence intensity (a.u.).
Turning to “ACATTGGGTTGGAGTGGATTATTTTTTTCCTTTGTTTTCCCGGAGTCACCTAGTGCAG”, the binding signal is 14200 fluorescence intensity (a.u.).
For “TTTTTCCCTGAAGCTCCTGTGTGTCATCTCTCTTTTTCTTCGGAGTCACCTAGTGCAG”, the binding signal was 11100 fluorescence intensity (a.u.).
On to “GGGCCTAGTTTTTCCAGGTAAAGTTGACCAAAAGTCTTCACGGAGTCACCTAGTGCAG”, for which the binding signal was 8890 fluorescence intensity (a.u.).
As to “TCTCTCTGGGAGGTCTCGCGGAAGGTGGTGGGGTTGGGCCCGGAGTCACCTAGTGCAG”, the binding signal was 11500 fluorescence intensity (a.u.).
Take “GGTGGTCTTCTTTTTTTGCGGTGGAGTTGGATTTGGGTTGCGGAGTCACCTAGTGCAG”: the binding signal is 13000 fluorescence intensity (a.u.).
Next, “CGTTTCTTGGCTGGTTTTCTTGGGCGGCGATCGATCGATGCGGAGTCACCTAGTGCAG”: 8140 fluorescence intensity (a.u.); “TCCACTATGGCCATCCTGATATCTTTGATCGTCTTTTCCACGGAGTCACCTAGTGCAG”: 17500 fluorescence intensity (a.u.); “GGTCTCAGGTTGTCACTTTTCTATCCAGATTTATCGTAGTCGGAGTCACCTAGTGCAG”: 8110 fluorescence intensity (a.u.).
On to “GCCGCGCACGCCGTCATCTCTTTTTCGTTCCATACTTCTCCGGAGTCACCTAGTGCAG”, for which the binding signal was 10700 fluorescence intensity (a.u.).
In the case of “AAAATGTTTGACACCGTTGACTTTTTAGCATATGTTTGACCGGAGTCACCTAGTGCAG”, the binding signal was 30800 fluorescence intensity (a.u.).
In the case of “GCTAGACTATCATCAGCAAGCTAGCAATTAAAGGCCTTGTCGGAGTCACCTAGTGCAG”, the binding signal was 64200 fluorescence intensity (a.u.).
“ATCGCTGCTGTCTTCTCAAATTATAATTTACCGTTTTTAACGGAGTCACCTAGTGCAG”: the binding signal was 8090 fluorescence intensity (a.u.).
As for “TTGCTTGTCTGTTTGTTTTATTTATTTATGACGTCATTATCGGAGTCACCTAGTGCAG”, the figure is 12600 fluorescence intensity (a.u.); as for “GTTATCAGCTTTTCTTTTTTTTTTGAAATTTCAGATTATTCGGAGTCACCTAGTGCAG”, 8980 fluorescence intensity (a.u.); as for “AGCTTAACACGCGCCACTTGCCCCTATTTAGCCGCGCCATCGGAGTCACCTAGTGCAG”, 9920 fluorescence intensity (a.u.).
Take “AGATTATTTTGCTCGATTTTGAATTTTTCATGCATCCGTCCGGAGTCACCTAGTGCAG”: the binding signal is 9150 fluorescence intensity (a.u.).
As to “TCCGTCTGTCTATAGCTACTATTAAAGGAGGGGAGGCTCTCGGAGTCACCTAGTGCAG”, the binding signal is 8130 fluorescence intensity (a.u.).
“GGTCTGGTTTTCCGTGTGTGCACGGTCGGGGTGCGCGTGGCGGAGTCACCTAGTGCAG”: the binding signal is 14300 fluorescence intensity (a.u.).
Regarding “GGTATTGTTGATACTTTCAGTTTTCGCATTTGTTCGCTTCCGGAGTCACCTAGTGCAG”, the binding signal was 9230 fluorescence intensity (a.u.).
“CACCCAAGCCAAGCCCACGACCCGCACCGCAACACGCACACGGAGTCACCTAGTGCAG”: the binding signal is 8520 fluorescence intensity (a.u.).
On to “CATATACTCCCTCCGTTTTTTAATAGATGACGCCGTTGACCGGAGTCACCTAGTGCAG”, for which the binding signal was 12300 fluorescence intensity (a.u.).
As for “GAAAGTGGGAGAGAGAATAGGTTGGGGTGGTTGGTTTGGGCGGAGTCACCTAGTGCAG”, the binding signal was 14700 fluorescence intensity (a.u.).
As to “TTAGATTTTTCTTACAACCATTTGCATTGATTTTTTTTTTCGGAGTCACCTAGTGCAG”, the binding signal is 8960 fluorescence intensity (a.u.).
As for “CGCTCCGCGATTCGTGTTGGTTCTTTTTTTTGTTTCTTGGCGGAGTCACCTAGTGCAG”, the figure is 8470 fluorescence intensity (a.u.).
As to “CACTATTCCTTTCCGGATTGCTTCTGCGTTCTACTTGATGCGGAGTCACCTAGTGCAG”, the binding signal is 11000 fluorescence intensity (a.u.).
With “TAGTACAATGGGTGCCCTCAACGGAATAAACCGCTATACCCGGAGTCACCTAGTGCAG”, the binding signal is 37000 fluorescence intensity (a.u.).
“GGCACGGTTTGAACGCATTACCCATTCCCCGTTTGACTTCCGGAGTCACCTAGTGCAG”: the binding signal is 12800 fluorescence intensity (a.u.).
Regarding “GTGTTTCCCATGGTTTGCACCAGTCTCCTCTGATGCAGTCCGGAGTCACCTAGTGCAG”, the binding signal is 26400 fluorescence intensity (a.u.).
Regarding “TTCCTTTTGTCCTCCATGCTCTCTGTATGTCGGTATTTTACGGAGTCACCTAGTGCAG”, the binding signal is 10500 fluorescence intensity (a.u.).
“TCGGTTTGTTTTTTTCCGGTTTATCTTCTTTCGGTTTTTTCGGAGTCACCTAGTGCAG”: the binding signal is 18500 fluorescence intensity (a.u.).
As to “AGGGAGGAGTACATCTAGTAGTATAGGGGAGAGGGTGGGCCGGAGTCACCTAGTGCAG”, the binding signal is 11500 fluorescence intensity (a.u.).
“TACCCACACACACACAAGAACACGCGCCACATTTGTCATTCGGAGTCACCTAGTGCAG”: the binding signal is 10900 fluorescence intensity (a.u.).
For the sequence “CTTTTGACTGCCACAGTGTGTTAGGTATATGTTTGTTTCACGGAGTCACCTAGTGCAG”, the binding signal is 11700 fluorescence intensity (a.u.).
Turning to “AAAAAGTCAACGGCGTCATATATTAAAATATGGAGAGAGTCGGAGTCACCTAGTGCAG”, the binding signal is 8150 fluorescence intensity (a.u.).
With “TGGAGAGCGTTGCTTTTTTTGGGCGGGTTTGGATTTTTATCGGAGTCACCTAGTGCAG”, the binding signal is 21600 fluorescence intensity (a.u.).
Take “TTCGAAATATTTGACACCGTTGACTTTTTAGCACATGTTTCGGAGTCACCTAGTGCAG”: the binding signal is 30000 fluorescence intensity (a.u.).
With “CACCACACGTCACGCTTCCACCTCCACCTCCACCTCACTGCGGAGTCACCTAGTGCAG”, the binding signal is 11900 fluorescence intensity (a.u.).
Next, “AAACACCAGCGCGGCCCTCGCCCTCGCCGTCGCCATTTCCCGGAGTCACCTAGTGCAG”: 8520 fluorescence intensity (a.u.); “CGATCTCTCTCTCTCACACACCCGCCTCACCCTCACCGCCCGGAGTCACCTAGTGCAG”: 10800 fluorescence intensity (a.u.); “ATACTCCCTCCGTTTCAAAATGTTTGACATCGTTGACTTTCGGAGTCACCTAGTGCAG”: 9980 fluorescence intensity (a.u.).
With “TGTTTGACACCGTTGACTTTTTAGCACATGTTTGACCGTTCGGAGTCACCTAGTGCAG”, the binding signal is 38000 fluorescence intensity (a.u.).
For “TTTTGTGTATGTTTCGGTGGGAATTTGAGGGTTGTGTTTTCGGAGTCACCTAGTGCAG”, the binding signal was 14200 fluorescence intensity (a.u.).
Consider “GCAATACACCTGATTTGATACTTCTTCCGATATAATACTCCGGAGTCACCTAGTGCAG”, for which the binding signal was 8900 fluorescence intensity (a.u.).
For the sequence “AGTGTTTGGTTTGAGGAGGACTAGTGGGGTGGTTTTTTGACGGAGTCACCTAGTGCAG”, the binding signal is 13900 fluorescence intensity (a.u.).
As for “GCCGTGGTGGTGTGGGGATCGTGTTGTGGCGGCGGATTGGCGGAGTCACCTAGTGCAG”, the figure is 8690 fluorescence intensity (a.u.); as for “GAATTTTTTTTTCGTTTTTTTCAATTCGTTATTCTTTTCTCGGAGTCACCTAGTGCAG”, 12300 fluorescence intensity (a.u.).
Regarding “TTGCTTCCTTTGTCCTTACTGACATTATTACCTCAGAGACCGGAGTCACCTAGTGCAG”, the binding signal is 8870 fluorescence intensity (a.u.).
As for “TGTGAGTAGTTTGTGGTTGGGAGTGTAACGGGTGGGGTGGCGGAGTCACCTAGTGCAG”, the figure is 16900 fluorescence intensity (a.u.).
